Measurements as given in PubChem BioAssay.
Several values for one entry are separate records, joined by “and”; a condition that tells them apart may be missing. Identical values can stand only once. Activity calls are given as the source filed them.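 Rule for the calls, unless noted: active = thallium flux through the channel raised or lowered by more than 3 SD from vehicle-only wells, actives on both sides; inactive = the rest.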

Experiments:
[1] = Wnt pathway potentiators raising nuclear beta-catenin – imaging, WNT3A-conditioned medium, mouse C2C12, NPC library, primary screen (AID 1117326; in the data active = nuclear beta-catenin stimulation mostly above about 4.2%, no sharp cut-off; inactive = mostly below about 10%); settings: stronger effect = higher value
[2] = stimulators of insulin release from INS-1E, primary screen, cell-based, 5 mM glucose, NPC library (AID 1117329;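 active = compound raises insulin release from rat beta cells at 5 mM glucose, no numeric limit stated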); settings: rat INS-1E insulin secretion, at 10 µM, stronger effect = higher value
[3] = growth inhibition of GSK3B-pretreated HCT116 cells – cell-based, CellTiter-Glo, 0.2 to 20 µM (AID 1117336;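 active = compounds lowering colon cancer cell viability after pretreatment blocking the GSK3B kinase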); settings: HCT116 viability after GSK3B inhibitor, at 20 µM, stronger effect = higher value
[4] = inhibition of endothelial tube formation, primary screen, imaging, VEGF stimulated, CD31 staining, tube area, NPC library (AID 1117340;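 active = compound that reduces growth-factor-driven endothelial tube area in a mixed cell culture, no cutoff stated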); settings: VEGF-stimulated ADSC/ECFC co-culture, at 10 µM, stronger effect = higher value
[5] = GLP1 release stimulators, primary, NCI-H716, NPC library (AID 1117341;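 active = compound raises GLP1 secretion from the human gut endocrine cells, with no numeric limit stated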); settings: NCI-H716 cells, at 10 µM, stronger effect = higher value
[6] = HCT116 colon cancer cell growth inhibition, primary screen, CellTiter-Glo luminescence, NPC library (AID 1117342;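 active = compounds that lower survival of HCT116 colon cancer cells in the luminescence readout, no numeric limit stated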); settings: at 20 µM (top of the series)
[7] = reduced SW480 viability measured with CellTiter-Glo, NPC library, primary (AID 1117343;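 active = compounds that lower viability of the colon cancer cells in the luminescence readout, with no numeric limit stated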); settings: CellTiter-Glo luminescence; at 20 µM (top of the series)
[8] = NPC library primary testing for decreased DLD-1 cell viability via CellTiter-Glo (AID 1117346;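 active = compounds that lower survival of DLD-1 colon cancer cells in the luminescence readout, no cutoff given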); settings: DLD-1 viability, CellTiter-Glo luminescence; at 20 µM (top of the series)
[9] = biological target: 6-phosphogluconate dehydrogenase, decarboxylating (Homo sapiens) (UniProt P52209); experiment: inhibition of human phosphogluconate dehydrogenase – biochemical, recombinant enzyme, NADPH absorbance, primary screen (AID 1159550;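 active = at least 20% inhibition of 6-phosphogluconate dehydrogenase activity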); settings: recombinant 6PGD, NADPH absorbance 341 nm; at 10 µM; stronger effect = higher value
Chain of 6-phosphogluconate dehydrogenase, decarboxylating (Homo sapiens) (P52209 whole entry, looked up): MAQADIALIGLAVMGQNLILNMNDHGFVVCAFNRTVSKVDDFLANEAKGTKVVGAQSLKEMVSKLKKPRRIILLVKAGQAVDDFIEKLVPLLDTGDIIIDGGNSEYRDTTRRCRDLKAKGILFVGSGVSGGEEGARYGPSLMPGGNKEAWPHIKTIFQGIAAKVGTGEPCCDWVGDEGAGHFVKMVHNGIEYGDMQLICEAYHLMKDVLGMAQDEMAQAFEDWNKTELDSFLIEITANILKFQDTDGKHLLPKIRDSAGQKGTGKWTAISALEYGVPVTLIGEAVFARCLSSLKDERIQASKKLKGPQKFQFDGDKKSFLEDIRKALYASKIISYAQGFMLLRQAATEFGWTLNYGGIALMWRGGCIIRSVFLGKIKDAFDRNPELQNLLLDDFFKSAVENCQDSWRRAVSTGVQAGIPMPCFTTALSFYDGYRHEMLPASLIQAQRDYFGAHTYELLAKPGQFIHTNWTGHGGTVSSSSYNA

[10] = EMT-state selective cytotoxicity in co-culture – imaging, PC-3E GFP, TEM4-18 mCherry, primary screen (AID 1345086;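 active = compounds killing one labelled cell type while sparing the other, by normalised counts and ratio limits, not self-fluorescent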;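 for all read-outs here: cells exposed to compound for 72 h before imaging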;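 for red/green cell ratio (normalised): normalised mesenchymal count divided by normalised epithelial count so high means epithelial killing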); settings: PC-3E GFP / TEM4-18 mCherry co-culture, imaging cell counts, at 1 µM; for red/green cell ratio (normalised): actives lie on both sides, counts scaled to control wells, 1 = unselective
[11] = MELAS cybrid and Rieske KO viability enhancers – cell-based, MELAS cybrids, Rieske KO mouse fibroblasts, CellTiter-Glo, primary screen (AID 1508586;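 active = mean z-score across replicates of 1.96 or higher in either the MELAS or the Rieske mutant cell line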;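 note: z relative to plate mean and SD of compound and empty wells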); settings: low glucose
[12] = biological target: NAD(+) hydrolase SARM1 (Homo sapiens) (UniProt Q6SZW1); experiment: blocking NAD cleavage by SARM1 SAM-TIR – cell lysate, NAD-Glo luminescence (AID 1508614;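 active = compound whose remaining NAD level is above about 45 nM, limit read from the data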;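 note: higher remaining NAD means stronger inhibition of SARM1 NADase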); settings: SAM-TIR HEK293T lysate NADase, at 1 µM, stronger effect = higher value
Chain of NAD(+) hydrolase SARM1 (Homo sapiens) (Q6SZW1 whole entry, looked up, the tested form may be a part): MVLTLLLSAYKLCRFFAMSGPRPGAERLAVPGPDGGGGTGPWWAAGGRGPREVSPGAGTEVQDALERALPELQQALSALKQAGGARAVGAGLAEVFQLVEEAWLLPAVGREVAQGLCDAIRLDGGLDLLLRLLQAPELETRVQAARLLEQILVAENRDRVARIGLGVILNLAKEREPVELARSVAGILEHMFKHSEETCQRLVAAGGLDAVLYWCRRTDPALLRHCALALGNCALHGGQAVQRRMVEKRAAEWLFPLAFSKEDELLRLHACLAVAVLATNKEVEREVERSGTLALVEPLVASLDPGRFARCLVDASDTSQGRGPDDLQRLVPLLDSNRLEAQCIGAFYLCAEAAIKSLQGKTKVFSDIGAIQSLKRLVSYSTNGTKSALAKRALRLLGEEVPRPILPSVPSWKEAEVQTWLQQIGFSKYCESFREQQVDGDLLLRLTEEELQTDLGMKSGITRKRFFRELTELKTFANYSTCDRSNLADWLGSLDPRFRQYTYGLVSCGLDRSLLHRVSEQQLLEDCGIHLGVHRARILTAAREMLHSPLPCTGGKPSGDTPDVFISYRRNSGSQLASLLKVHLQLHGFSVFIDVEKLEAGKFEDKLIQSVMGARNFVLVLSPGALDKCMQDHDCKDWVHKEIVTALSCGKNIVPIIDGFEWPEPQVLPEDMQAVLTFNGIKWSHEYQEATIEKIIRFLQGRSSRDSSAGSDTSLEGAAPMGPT

[13] = biological target: Mitogen-activated protein kinase 7 (Homo sapiens) (UniProt Q13164); experiment: Gal4-ERK5 driven luciferase induction – cell-based, HTS, primary screen (AID 1508626;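 active = luciferase signal above three times the same-plate solvent-only control wells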;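 note: luciferase driven by Gal4-ERK5 fusion binding five Gal4 sites before minimal TATA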); settings: HeLa Gal4-ERK5 transactivation, 18 h, at 5 µM, stronger effect = higher value
Chain of Mitogen-activated protein kinase 7 (Homo sapiens) (Q13164 whole entry, looked up, the tested form may be a part): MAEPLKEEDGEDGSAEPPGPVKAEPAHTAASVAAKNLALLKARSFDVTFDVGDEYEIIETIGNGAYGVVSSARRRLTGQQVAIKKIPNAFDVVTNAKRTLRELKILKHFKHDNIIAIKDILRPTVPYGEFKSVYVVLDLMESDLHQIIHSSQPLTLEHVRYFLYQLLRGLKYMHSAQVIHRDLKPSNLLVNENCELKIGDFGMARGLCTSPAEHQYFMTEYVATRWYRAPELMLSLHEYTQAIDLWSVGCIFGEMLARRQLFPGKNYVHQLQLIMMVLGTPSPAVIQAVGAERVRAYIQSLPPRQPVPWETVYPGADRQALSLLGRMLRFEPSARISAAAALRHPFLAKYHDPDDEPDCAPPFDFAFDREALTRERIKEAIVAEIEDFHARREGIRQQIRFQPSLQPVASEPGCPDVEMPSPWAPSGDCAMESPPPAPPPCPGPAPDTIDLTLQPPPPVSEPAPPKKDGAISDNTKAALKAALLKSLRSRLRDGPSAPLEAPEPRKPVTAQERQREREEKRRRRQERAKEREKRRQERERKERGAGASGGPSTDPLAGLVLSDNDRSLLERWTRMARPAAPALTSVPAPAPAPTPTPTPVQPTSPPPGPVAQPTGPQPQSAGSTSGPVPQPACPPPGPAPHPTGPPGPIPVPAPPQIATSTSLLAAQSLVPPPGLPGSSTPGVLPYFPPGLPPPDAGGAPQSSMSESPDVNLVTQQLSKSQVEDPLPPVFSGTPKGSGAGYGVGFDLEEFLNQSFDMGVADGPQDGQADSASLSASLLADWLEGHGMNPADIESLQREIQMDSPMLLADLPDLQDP

F380Y = experiment: BK channel mutant inhibitors and activators – cell-based, U2OS BacMam, thallium flux, beta subunits, selectivity assay, profiling panel (AID 1259406); settings: U2OS BacMam BK variants, at 30 µM;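 note: initial slope of Thallos dye fluorescence rise after thallium is added; log ratio against the mean of 0.3% DMSO vehicle wells on the same plate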
F380Y/beta2Delta = experiment: as above; settings: U2OS BacMam BK variants, at 30 µM
[14] = biological target: Calcium-activated potassium channel subunit alpha-1 (Homo sapiens) + Leucine-rich repeat-containing protein 26 (Homo sapiens) (UniProt Q12791+Q2I0M4); experiment: as above; settings: U2OS BacMam BK variants, F380Y/Slo1WT/gamma1, at 30 µM
Chain of Calcium-activated potassium channel subunit alpha-1 (Homo sapiens) + Leucine-rich repeat-containing protein 26 (Homo sapiens) (Q2I0M4 whole entry, looked up, one chain of several): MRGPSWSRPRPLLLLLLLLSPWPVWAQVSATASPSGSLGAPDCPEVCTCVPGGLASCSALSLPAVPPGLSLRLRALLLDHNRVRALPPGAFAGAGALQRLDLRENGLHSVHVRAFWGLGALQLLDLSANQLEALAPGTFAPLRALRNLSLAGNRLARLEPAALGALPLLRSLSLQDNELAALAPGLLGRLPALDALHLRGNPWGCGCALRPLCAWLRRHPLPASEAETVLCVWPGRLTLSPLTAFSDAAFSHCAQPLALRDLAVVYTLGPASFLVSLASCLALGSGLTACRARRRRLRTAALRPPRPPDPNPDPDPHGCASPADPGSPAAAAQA

R275C = experiment: as above; settings: U2OS BacMam BK variants, at 30 µM
R275C/beta1 = experiment: as above; settings: U2OS BacMam BK variants, at 30 µM
R275C/beta2Delta = experiment: as above; settings: U2OS BacMam BK variants, at 30 µM
[15] = viability loss with induced miR-34 in A549 – imaging, A549 dox-inducible miR-34, nuclei and caspase counts, primary screen (AID 1347080;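 active = compounds whose cell count with miR-34 switched on is under 0.7 times the count with it off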); settings: A549 miR-34 inducible, Hoechst nuclei count, 48 h
[16] = measured here: epithelial PC-3E GFP cell survival
[17] = measured here: mesenchymal TEM4-18 mCherry cell survival
[18] = MELAS cybrid survival, CellTiter-Glo 48 h, stronger effect = higher value
[19] = Rieske KO mouse fibroblast survival, CellTiter-Glo 72 h

CC(=O)OCC(CCn1cnc2cnc(N)nc21)COC(C)=O
-0.751 and -0.17 and -0.227: z-score [11, 19]
1.14: normalised cell number [10, 17]
1.23: normalised cell number [10, 16]
2.8%: nuclear beta-catenin stimulation ([1]; stimulation, at 2 µM)
inactive: nuclear beta-catenin stimulation ([1]; at 10 µM) 0.9% | insulin secretion stimulation [2] 0.7% | viability decrease [3] -11.8% | tube area decrease [4] -3.2% | GLP1 secretion stimulation [5] 0.4% | inhibition of viability [6] -2.1% | viability decrease (inhibition) [7] 15.5% | viability decrease (inhibition) [8] -9.1% | inhibition [9] -8.38% | red/green cell ratio (normalised) [10] 0.92 | z-score [11, 18] -0.188 and -0.285 and 0.439 | remaining NAD [12] 10 nM | luciferase signal [13] 160 AU | log fold change Tl+ flux (F380Y) 0.0311 | log fold change Tl+ flux (F380Y/beta2Delta) -0.0244 | log fold change Tl+ flux [14] 0.0418 | log fold change Tl+ flux (R275C) -0.0357 | log fold change Tl+ flux (R275C/beta1) 0.0343 | log fold change Tl+ flux (R275C/beta2Delta) -0.0321

N[C@@H](Cc1cc(I)c(Oc2cc(I)c(O)c(I)c2)c(I)c1)C(=O)O
inactive: nuclear beta-catenin stimulation ([1]; at 10 µM) -0.2% | insulin secretion stimulation [2] 1.4% | viability decrease [3] 24.1% | tube area decrease [4] 5.6% | GLP1 secretion stimulation [5] 0.1% | inhibition of viability [6] 36.7% | viability decrease (inhibition) [7] 26% | viability decrease (inhibition) [8] -2% | inhibition [9] 12.1% | red/green cell ratio (normalised) [10] 1.06 | z-score [11, 18] -0.661 and -0.549 | remaining NAD [12] 10 nM | luciferase signal [13] 112 AU | log fold change Tl+ flux (F380Y) -0.00167 | log fold change Tl+ flux [14] 0.0246 | log fold change Tl+ flux (R275C) 0.00175 | log fold change Tl+ flux (R275C/beta1) 0.0456
1.02: normalised cell number [10, 17]
active: log fold change Tl+ flux (F380Y/beta2Delta) 0.163 | log fold change Tl+ flux (R275C/beta2Delta) 0.134
-1.8%: nuclear beta-catenin stimulation ([1]; stimulation, at 2 µM)
-0.144 and -1.61: z-score [11, 19]
0.96: normalised cell number [10, 16]

CCN(CC)CCOC(=O)C1(C2CCCCC2)CCCCC1
1.66: normalised cell number [10, 17]
1.1%: nuclear beta-catenin stimulation ([1]; stimulation, at 2 µM)
-0.235 and -0.17: z-score [11, 19]
active: viability decrease (inhibition) [7] 84.8% | luciferase signal [13] 1050 AU
1.25: normalised cell number [10, 16]
inactive: nuclear beta-catenin stimulation ([1]; at 10 µM) 2.1% | insulin secretion stimulation [2] 6.9% | viability decrease [3] -64.7% | tube area decrease [4] -0.9% | GLP1 secretion stimulation [5] 5.4% | inhibition of viability [6] 36.5% | viability decrease (inhibition) [8] 34.2% | inhibition [9] 11.5% | red/green cell ratio (normalised) [10] 1.32 | z-score [11, 18] 0.288 and 0.358 | remaining NAD [12] 10 nM | log fold change Tl+ flux (F380Y) 0.0289 | log fold change Tl+ flux (F380Y/beta2Delta) 0.0166 | log fold change Tl+ flux [14] -0.023 | log fold change Tl+ flux (R275C) -0.00463 | log fold change Tl+ flux (R275C/beta1) 0.0871 | log fold change Tl+ flux (R275C/beta2Delta) 0.0332

CN(C)CCC[C@@]1(c2ccc(F)cc2)OCc2cc(C#N)ccc21
inactive: nuclear beta-catenin stimulation ([1]; at 10 µM) 2.2% | viability decrease [3] 4.6% | tube area decrease [4] 3.6% | GLP1 secretion stimulation [5] 10.5% | inhibition of viability [6] -13.4% | viability decrease (inhibition) [8] 24.4% | inhibition [9] 8.36% | red/green cell ratio (normalised) [10] 0.99 | fold change ([15]; stronger effect = lower value, cell number ratio, induced over uninduced) 1.02 and 0.891 | z-score [11, 18] -0.471 and -0.676 | remaining NAD [12] 10 nM | log fold change Tl+ flux (F380Y) 0.0406 | log fold change Tl+ flux (F380Y/beta2Delta) 0.0188 | log fold change Tl+ flux [14] -0.0413 | log fold change Tl+ flux (R275C) -0.0846 | log fold change Tl+ flux (R275C/beta1) 0.0547 | log fold change Tl+ flux (R275C/beta2Delta) 0.0841
1.13: normalised cell number [10, 16]
9420 and 10600: cell count ([15]; measured here: total cells without miR-34 induction)
1.12: normalised cell number [10, 17]
-0.0102 and -1.12: z-score [11, 19]
9600 and 9400: cell count ([15]; measured here: total cells with miR-34 induction, stronger effect = lower value)
2.21 and 1.15: fold change ([15]; measured here: relative caspase fold change +Dox/-Dox)
-0.7%: nuclear beta-catenin stimulation ([1]; stimulation, at 2 µM)
active: insulin secretion stimulation [2] 31.7% | viability decrease (inhibition) [7] 66.3%
